A selection: hits, their analogues and other compounds. The true share with any hit is near 1.1%.
S1P2 blocker: antagonists of human S1P2 receptor. O95136. cell-based S1P2 antagonist assay, inhibition at 5 uM. inhibition, % at 5 µM. 0.21% of 97,000 active. AID 736; in the data active = inhibition above about 45%;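 also: CRE beta-lactamase reporter cells expressing human S1P2 stimulated with S1P; 0% = agonist at EC80 alone and 100% = agonist plus reference antagonist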
Target sequence (O95136 whole entry, looked up): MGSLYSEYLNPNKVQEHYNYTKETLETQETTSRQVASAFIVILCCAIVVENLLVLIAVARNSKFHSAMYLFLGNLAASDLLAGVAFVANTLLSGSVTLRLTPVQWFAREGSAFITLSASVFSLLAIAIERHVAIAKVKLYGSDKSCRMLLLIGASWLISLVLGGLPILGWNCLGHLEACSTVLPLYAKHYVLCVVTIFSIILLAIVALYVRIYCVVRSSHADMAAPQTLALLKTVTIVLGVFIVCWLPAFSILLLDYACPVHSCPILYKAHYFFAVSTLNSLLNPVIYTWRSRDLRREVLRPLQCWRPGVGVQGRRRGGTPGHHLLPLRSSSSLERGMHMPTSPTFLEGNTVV
S1P2 ag: agonists of human S1P2 receptor; O95136; S1P2-expressing cell line, agonist reporter read-out; activation, % at 4.5 µM; 0.46% of 97,000 active; AID 729; in the data active = activation above about 16%;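 also: 0% = vehicle low control and 100% = maximal reference agonist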
GALR2 ag: GALR2 (human) receptor agonism; GALR2-expressing cells, agonist activation read-out; activation, % (concentration not given with the values); 0.48% of 140,000 active; O43603; in the data active = activation above about 5%, passing the limit was not always enough;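 also: 0% = vehicle buffer wells and 100% = reference agonist at full effect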
GALR2 blocker: blocks the human galanin receptor 2; GALR2-expressing cells, antagonist mode; O43603; 0.39% of 140,000 active; inhibition, % at 4 µM; in the data active = inhibition above about 27%;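 also: cells stimulated with galanin 1-16 at roughly its EC80; 0% = agonist challenge control and 100% = basal control without agonist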
Active calls of the source: *.

What do the screens show for `Cc1[nH]nc(SCC(=O)NCc2ccc(Cl)cc2)c1[N+](=O)[O-]`?
GALR2 ag: 2; GALR2 blocker: -6

How did COc1cc(C2C(C#N)=C(C)NC3=C2C(=O)c2ccccc23)cc(OC)c1OC (stereo not drawn) do in these assays?
S1P2 blocker: -2; S1P2 ag: 7; GALR2 ag: -2; GALR2 blocker: 31*

What do the screens show for `CCOC(=O)c1c(NC(=O)CSC2=NN3CCCC(=O)N=C3S2)sc2c1CCCCC2`?
GALR2 ag: -2; GALR2 blocker: 0

What do the screens show for `Cc1cc(=O)oc2cc3c(cc12)OCCN3`?
S1P2 blocker: -39; S1P2 ag: 46*; GALR2 ag: 10*; GALR2 blocker: -5

Results for Cc1ccc(SCC(=O)OCn2nnc3ccccc3c2=O)cc1C ?
GALR2 ag: 0; GALR2 blocker: -2

What do the screens show for `COc1ccc2cc(S(=O)(=O)NCCCN3CCOCC3)ccc2c1`?
S1P2 blocker: -3; S1P2 ag: 57*; GALR2 ag: -2; GALR2 blocker: 5

Results for CCOC(=O)c1cc2ccc(OC(=O)c3ccco3)cc2oc1=O ?
S1P2 blocker: -243; S1P2 ag: 150*; GALR2 ag: 209*; GALR2 blocker: -78

Results for Cc1cc(Br)ccc1OCCCCNCCO ?
S1P2 blocker: 30; S1P2 ag: 69*; GALR2 ag: -5; GALR2 blocker: 9

Results for C=CS(=O)(=O)c1ccc(Oc2ccc(S(=O)(=O)C=C)cc2)cc1 ?
GALR2 ag: -3; GALR2 blocker: 91*

What do the screens show for `Cc1nnc(SCC(=O)NNC(=O)CC#N)[nH]c1=O`?
GALR2 ag: 0; GALR2 blocker: -7

Results for CC(C)c1c(C#N)c(N)nc(SCC(=O)c2cc3ccccc3oc2=O)c1C#N ?
GALR2 ag: 2; GALR2 blocker: 2

How did OC1(c2cccc(C(F)(F)F)c2)CCN(c2ncnc3c2[nH]c2ccc(F)cc23)CC1 do in these assays?
S1P2 blocker: 49*; S1P2 ag: -16; GALR2 ag: 0; GALR2 blocker: 11

How did O=C1OCCN1C(=O)[C@H]1[C@H](c2ccc(F)cc2)C(c2ccc(F)cc2)=NN1c1ccc(Br)cc1 do in these assays?
GALR2 ag: 6.7*; GALR2 blocker: -2

What do the screens show for `COc1ccccc1C1C(C(C)=O)=C(C)N=c2s/c(=C\c3cc(OC)c(OC)c(OC)c3)c(=O)n21` (stereo not drawn)?
S1P2 blocker: -39; S1P2 ag: 17*; GALR2 ag: 4; GALR2 blocker: 2

Results for Cc1cc(C)n2c(Br)c(CSc3nc4ccccc4o3)nc2n1 ?
S1P2 blocker: -37; S1P2 ag: 17*; GALR2 ag: -1; GALR2 blocker: -5

Results for CN(C(=O)c1c(Br)cnn1C)C12CC3CC(CC(C3)C1)C2 ?
GALR2 ag: 0; GALR2 blocker: -5

How did COc1ccc(OC)c(NC(=O)c2cn(C)c(=O)c3cc(OC)c(OC)cc23)c1 do in these assays?
S1P2 blocker: -62; S1P2 ag: 33*; GALR2 ag: 0; GALR2 blocker: -1

How did CCOC(=O)C(NC(=O)c1ccc(OC)cc1)(N1CCCC1=O)C(F)(F)F (stereo not drawn) do in these assays?
GALR2 ag: -2; GALR2 blocker: 3

Results for COc1cc2c(cc1OC)-c1cc(N3CCCc4ccccc43)nc(=O)n1CC2 ?
S1P2 blocker: -48; S1P2 ag: 41*; GALR2 ag: 0; GALR2 blocker: -2

Results for O=C(COC(=O)c1ccc2[nH]c3c(c2c1)CCCC3)Nc1ccccc1 ?
GALR2 ag: 3; GALR2 blocker: 12

How did COc1ccc(N2CCN(CCCNS(=O)(=O)c3ccc4c(c3)oc(=O)n4C)CC2)cc1 do in these assays?
S1P2 blocker: -5; S1P2 ag: -9; GALR2 ag: -2; GALR2 blocker: -2

How did O=C(c1ccc(S(=O)(=O)c2ccccc2Cl)c([N+](=O)[O-])c1)N1CCCCCC1 do in these assays?
GALR2 ag: -1; GALR2 blocker: 11

How did CCOC(=O)c1c(C)[nH]c(C(=O)OC/C(O)=C(\C#N)c2nc3ccccc3[nH]2)c1C do in these assays?
S1P2 blocker: 10; S1P2 ag: 16*; GALR2 ag: -1; GALR2 blocker: -15

How did COC(=O)c1cnn(-c2cc(Oc3ccccc3)ncn2)c1N do in these assays?
S1P2 blocker: -8; S1P2 ag: -5; GALR2 ag: -2; GALR2 blocker: 0

What do the screens show for `CCN(CC)S(=O)(=O)c1ccc(Oc2ccc(S(=O)(=O)N(CC)CC)cc2)cc1`?
S1P2 blocker: 72*; S1P2 ag: -4; GALR2 ag: -1; GALR2 blocker: 6

How did CN(Cc1ccccc1)c1nc(N)c([N+](=O)[O-])c(Nc2cccc(F)c2)n1 do in these assays?
S1P2 blocker: -60; S1P2 ag: 22*; GALR2 ag: -4; GALR2 blocker: 1

What do the screens show for `CCOC(=O)C(Cc1ccccc1)C(=O)Nc1cccc2ccccc12` (stereo not drawn)?
GALR2 ag: -1; GALR2 blocker: 0

What do the screens show for `CC1(C)C=C(c2ccc(C=O)s2)CC(C)(C)N1`?
S1P2 blocker: 1; S1P2 ag: -9; GALR2 ag: -1; GALR2 blocker: 4

How did c1ccc(N2N=C(c3cccs3)CC2c2ccco2)cc1 (stereo not drawn) do in these assays?
S1P2 blocker: -49; S1P2 ag: 47*; GALR2 ag: 57*; GALR2 blocker: 0

Results for CCC(=O)N(CCCN(C)C)c1nc(-c2cc(OC)ccc2OC)cs1 ?
S1P2 blocker: 3; S1P2 ag: -4; GALR2 ag: -1; GALR2 blocker: 6

How did Cc1ccc(S(=O)(=O)N(C)CCCC(=O)Nc2ccc(C)cc2C)cc1 do in these assays?
GALR2 ag: -1; GALR2 blocker: -5

Results for COc1ccc(OC)c(C2C(C(=O)Nc3nc4ccccc4s3)=C(C)NC3=C2C(=O)CCC3)c1 (stereo not drawn) ?
S1P2 blocker: -20; S1P2 ag: 24*; GALR2 ag: 14*; GALR2 blocker: 1

How did Cc1ccccc1N1C(S)=C(C#N)C(=O)NC12CCCCC2 do in these assays?
GALR2 ag: -1; GALR2 blocker: -5

How did O=C(CC1NC(=O)NC1=O)Nc1ccc(Cl)cc1 (stereo not drawn) do in these assays?
S1P2 blocker: 3; S1P2 ag: -4; GALR2 ag: -1; GALR2 blocker: -6

Results for CCc1nc(SCc2nc3ccccc3[nH]2)c2oc3ccccc3c2n1 ?
S1P2 blocker: -33; S1P2 ag: 36*; GALR2 ag: 0; GALR2 blocker: -4

Results for CN(C)c1ccc(/C=C2\SC(=O)N(CC(O)Cn3c4ccccc4c4ccccc43)C2=O)cc1 (stereo not drawn) ?
GALR2 ag: -1; GALR2 blocker: -5

What do the screens show for `C[C@]1(C(=O)NCc2cc(F)cc(C(F)(F)F)c2)C=C[C@@H](Cc2ccccc2)N1C(=O)c1ccccc1`?
GALR2 ag: -3; GALR2 blocker: -4

What do the screens show for `O=C(c1cc2ccccc2oc1=O)N(Cc1ccc2c(c1)OCO2)Cc1ccco1`?
S1P2 blocker: 7; S1P2 ag: -3; GALR2 ag: -1; GALR2 blocker: -20

Assay outcomes as filed in PubChem.
